# According to PubChem BioAssay:
# Values without a mark were called inactive. Activity calls are given as the source filed them.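 Rule for the calls: active = normalized viability below 100% at a tested concentration; inactive = the rest.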
# Assay: ovarian cancer cell viability with rucaparib, profiling panel, oncology-focused library, rucaparib conditional (AID 1508598)
# Conditions: patient-derived ovarian cancer cells, CellTiter-Glo viability, 144 h; at 1.25 µM; OCI-P5x cells; without rucaparib; active compounds read low
row,SMILES,viability
1,O=c1[nH]c(=O)n([C@@H]2C[C@H](O)[C@@H](CO)O2)cc1F,85.9% (active)
2,COc1cccc2c1C(=O)c1c(O)c3c(c(O)c1C2=O)C[C@@](O)(C(C)=O)C[C@H]3O[C@H]1C[C@H](N)[C@H](O)[C@H](C)O1,5.33% (active)
3,C[C@]12CC[C@H]3c4ccc(O)cc4CC[C@H]3[C@@H]1CC[C@H]2O,113%
4,CC1=C(/C=C/C(C)=C\C=C\C(C)=C/C(=O)O)C(C)(C)CCC1,92.3% (active)
5,CC(C)CC(CC(=O)NO)C(=O)N[C@@H](Cc1ccc2ccccc2c1)C(=O)N[C@@H](C)C(=O)NCCN (stereo partly specified),86% (active)
6,COc1cccc2c1C(=O)c1c(O)c3c(c(O)c1C2=O)C[C@@](O)(C(=O)CO)C[C@H]3O[C@H]1C[C@H](N)[C@@H](O)[C@H](C)O1,10.8% (active)
7,COc1ccc(C2=N[C@H](c3ccc(Cl)cc3)[C@@H](c3ccc(Cl)cc3)N2C(=O)N2CCNC(=O)C2)c(OC(C)C)c1,98% (active)
8,CO[C@H]1C[C@H]2CC[C@@H](C)[C@@](O)(O2)C(=O)C(=O)N2CCCC[C@H]2C(=O)O[C@H]([C@H](C)C[C@@H]2CC[C@H](OC(=O)C(C)(CO)CO)[C@H](OC)C2)CC(=O)[C@H](C)/C=C(\C)[C@@H](O)[C@@H](OC)C(=O)[C@H](C)C[C@H](C)/C=C/C=C/C=C/1C,55.6% (active)
9,O=C(O)c1cc(I)ccc1NC(=O)[C@H](Cc1ccccc1)NCc1ccccc1,77.5% (active)
10,Nc1ncn([C@@H]2O[C@H](CO)[C@@H](O)[C@@H]2O)c(=O)n1,111%
11,CO[C@H]1C[C@@H]2CC[C@@H](C)[C@@](O)(O2)C(=O)C(=O)N2CCCC[C@H]2C(=O)O[C@H]([C@H](C)C[C@@H]2CC[C@@H](O)[C@H](OC)C2)CC(=O)[C@H](C)/C=C(\C)[C@@H](O)[C@H](OC)C(=O)[C@H](C)C[C@H](C)/C=C/C=C/C=C/1C,61.2% (active)
12,CC(=O)OCC(=O)[C@]1(O)[C@H](C)C[C@H]2[C@@H]3CCC4=CC(=O)C=C[C@]4(C)[C@]3(F)[C@H](O)C[C@@]21C,94.3% (active)
13,CC[C@]1(O)C[C@@H]2CN(CCc3c([nH]c4ccccc34)[C@@](C(=O)OC)(c3cc4c(cc3OC)N(C=O)[C@H]3[C@@](O)(C(=O)OC)[C@H](OC(C)=O)[C@]5(CC)C=CCN6CC[C@@]43[C@@H]65)C2)C1,12.2% (active)
14,C[C@@]12CC[C@H]3c4ccc(O)cc4C[C@@H](CCCCCCCCCS(=O)CCCC(F)(F)C(F)(F)F)[C@H]3[C@@H]1CC[C@@H]2O (stereo partly specified),121%
15,CC(=O)O[C@@]1(C(C)=O)CC[C@H]2[C@@H]3C[C@H](C)C4=CC(=O)CC[C@]4(C)[C@@H]3CC[C@@]21C,111%
16,CC(=O)O[C@]12CO[C@@H]1C[C@H](O)[C@]1(C)C(=O)[C@H](O)C3=C(C)[C@H](OC(=O)[C@H](O)[C@@H](NC(=O)OC(C)(C)C)c4ccccc4)C[C@](O)([C@H](OC(=O)c4ccccc4)C21)C3(C)C (stereo partly specified),20.7% (active)
17,CCC1=CC2CN(C1)Cc1c([nH]c3ccccc13)[C@@](C(=O)OC)(c1cc3c(cc1OC)N(C)[C@H]1[C@@](O)(C(=O)OC)[C@H](OC(C)=O)[C@]4(CC)C=CCN5CC[C@@]31[C@H]54)C2 (stereo partly specified),11.4% (active)
18,CC(=O)O[C@H]1C(=O)[C@@]2(C)C([C@H](OC(=O)c3ccccc3)[C@]3(O)C[C@H](OC(=O)[C@H](O)[C@@H](NC(=O)c4ccccc4)c4ccccc4)C(C)=C1C3(C)C)[C@]1(OC(C)=O)CO[C@@H]1C[C@H]2O (stereo partly specified),18.7% (active)

# Same assay, conditions: patient-derived ovarian cancer cells, CellTiter-Glo viability, 144 h; at 5 µM; OCI-C5x cells; with rucaparib 10 µM; active compounds read low; 100% = cells with rucaparib alone
row,SMILES,viability
1,O=c1[nH]c(=O)n([C@@H]2C[C@H](O)[C@@H](CO)O2)cc1F,185%
2,COc1cccc2c1C(=O)c1c(O)c3c(c(O)c1C2=O)C[C@@](O)(C(C)=O)C[C@H]3O[C@H]1C[C@H](N)[C@H](O)[C@H](C)O1,2.96% (active)
3,C[C@]12CC[C@H]3c4ccc(O)cc4CC[C@H]3[C@@H]1CC[C@H]2O,81% (active)
4,CC1=C(/C=C/C(C)=C\C=C\C(C)=C/C(=O)O)C(C)(C)CCC1,96.2% (active)
5,CC(C)CC(CC(=O)NO)C(=O)N[C@@H](Cc1ccc2ccccc2c1)C(=O)N[C@@H](C)C(=O)NCCN (stereo partly specified),112%
6,COc1cccc2c1C(=O)c1c(O)c3c(c(O)c1C2=O)C[C@@](O)(C(=O)CO)C[C@H]3O[C@H]1C[C@H](N)[C@@H](O)[C@H](C)O1,8.09% (active)
7,COc1ccc(C2=N[C@H](c3ccc(Cl)cc3)[C@@H](c3ccc(Cl)cc3)N2C(=O)N2CCNC(=O)C2)c(OC(C)C)c1,182%
8,CO[C@H]1C[C@H]2CC[C@@H](C)[C@@](O)(O2)C(=O)C(=O)N2CCCC[C@H]2C(=O)O[C@H]([C@H](C)C[C@@H]2CC[C@H](OC(=O)C(C)(CO)CO)[C@H](OC)C2)CC(=O)[C@H](C)/C=C(\C)[C@@H](O)[C@@H](OC)C(=O)[C@H](C)C[C@H](C)/C=C/C=C/C=C/1C,93.4% (active)
9,O=C(O)c1cc(I)ccc1NC(=O)[C@H](Cc1ccccc1)NCc1ccccc1,126%
10,Nc1ncn([C@@H]2O[C@H](CO)[C@@H](O)[C@@H]2O)c(=O)n1,107%
11,CO[C@H]1C[C@@H]2CC[C@@H](C)[C@@](O)(O2)C(=O)C(=O)N2CCCC[C@H]2C(=O)O[C@H]([C@H](C)C[C@@H]2CC[C@@H](O)[C@H](OC)C2)CC(=O)[C@H](C)/C=C(\C)[C@@H](O)[C@H](OC)C(=O)[C@H](C)C[C@H](C)/C=C/C=C/C=C/1C,118%
12,CC(=O)OCC(=O)[C@]1(O)[C@H](C)C[C@H]2[C@@H]3CCC4=CC(=O)C=C[C@]4(C)[C@]3(F)[C@H](O)C[C@@]21C,115%
13,CC[C@]1(O)C[C@@H]2CN(CCc3c([nH]c4ccccc34)[C@@](C(=O)OC)(c3cc4c(cc3OC)N(C=O)[C@H]3[C@@](O)(C(=O)OC)[C@H](OC(C)=O)[C@]5(CC)C=CCN6CC[C@@]43[C@@H]65)C2)C1,34.1% (active)
14,C[C@@]12CC[C@H]3c4ccc(O)cc4C[C@@H](CCCCCCCCCS(=O)CCCC(F)(F)C(F)(F)F)[C@H]3[C@@H]1CC[C@@H]2O (stereo partly specified),124%
15,CC(=O)O[C@@]1(C(C)=O)CC[C@H]2[C@@H]3C[C@H](C)C4=CC(=O)CC[C@]4(C)[C@@H]3CC[C@@]21C,105%
16,CC(=O)O[C@]12CO[C@@H]1C[C@H](O)[C@]1(C)C(=O)[C@H](O)C3=C(C)[C@H](OC(=O)[C@H](O)[C@@H](NC(=O)OC(C)(C)C)c4ccccc4)C[C@](O)([C@H](OC(=O)c4ccccc4)C21)C3(C)C (stereo partly specified),37.7% (active)
17,CCC1=CC2CN(C1)Cc1c([nH]c3ccccc13)[C@@](C(=O)OC)(c1cc3c(cc1OC)N(C)[C@H]1[C@@](O)(C(=O)OC)[C@H](OC(C)=O)[C@]4(CC)C=CCN5CC[C@@]31[C@H]54)C2 (stereo partly specified),36.1% (active)
18,CC(=O)O[C@H]1C(=O)[C@@]2(C)C([C@H](OC(=O)c3ccccc3)[C@]3(O)C[C@H](OC(=O)[C@H](O)[C@@H](NC(=O)c4ccccc4)c4ccccc4)C(C)=C1C3(C)C)[C@]1(OC(C)=O)CO[C@@H]1C[C@H]2O (stereo partly specified),24.5% (active)
